Inconclusive results are not listed. Unmarked numbers belong to inactive results. Calls of active or inactive are those of the source. Calls follow the shape of the dose curve; as a rule, active = well fitted cell-killing curve with a large enough effect; inconclusive = small, poorly fitted or top-dose-only effect; inactive = no such curve, though single readings can be large or run the other way.
Test: qHTS of pediatric cancer cell lines to identify multiple opportunities for drug repurposing: Primary screen for NB1643 cells (AID 1347099); also: nearly all actives have a fitted effect of over 50% in size;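 as to activity change, negative = cytotoxic: plate controls were DMSO neutral control for no effect and bortezomib positive control for full effect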
Conditions: NB1643 neuroblastoma viability, CellTiter-Glo luminescence, 48 h; series mostly up to 46 µM; activity change, negative = cytotoxic: at the top concentration
Method in brief: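 CRCs from 8- or 11-point titrations (lowest final 0.59 nM NPC, 0.78 nM MIPE). Cell viability: CellTiter-Glo after 48 h incubation, 15 min room-temperature development, luminescence imaging.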
Potency is read from the fitted curve at half-maximal effect.

| Compound | Potency | activity change, negative = cytotoxic |
| --- | --- | --- |
| CC(C)=CCNc1ncnc2c1ncn2[C@@H]1O[C@H](CO)[C@@H](O)[C@H]1O | 5.31 µM (active) |  |
| CCC1=C[C@@H]2CN(C1)Cc1c([nH]c3ccccc13)[C@@](C(=O)OC)(c1cc3c(cc1OC)N(C)[C@H]1[C@@](O)(C(=O)OC)[C@H](OC(C)=O)[C@]4(CC)C=CCN5CC[C@]31[C@@H]54)C2 | 2.66 µM (active) |  |
| COc1cc2c(cc1OC)CN(C(=O)[C@H](C)N[C@@H](CCc1ccccc1)C(=O)O)[C@H](C(=O)O)C2 |  | 1.99% |
| O=C(O)[C@@H](O)[C@H](O)[C@H](O)[C@@H](O)C(=O)O |  | -0.978% |
| CC(=O)OCC(=O)Nc1cc(C#N)cc(NC(=O)COC(C)=O)c1Cl |  | 23.2% |
| O=C(Nc1ccc(S(=O)(=O)N2CCOCC2)cc1)c1cc(Cl)ccc1NS(=O)(=O)c1ccc(Cl)s1 |  | -0.747% |
| CC1(C)S[C@@H]2[C@H](NC(=O)C(c3ccccc3)S(=O)(=O)O)C(=O)N2[C@H]1C(=O)O (stereo partly specified) |  | 7.97% |
| CCc1cc2cc(OC)c(OC)cc2c(Cc2ccccc2)n1 |  | 7.3% |
| CC(=O)Nc1ccc(S(=O)(=O)Nc2cc(C)on2)cc1 |  | 0% |
| CCNC(=O)NCCCOc1cccc(CN2CCCCC2)c1 |  | -14.7% |
| OCCCc1ccccc1 |  | 5.21% |
| O=c1[nH]c2ccccc2c(=O)n1CCCl |  | 7.27% |
| CCCCCC1Nc2cc(C(F)(F)F)c(S(N)(=O)=O)cc2S(=O)(=O)N1 (stereo unspecified) |  | 31.7% |
| CCCC(=O)O[C@]1(C(=O)COC(=O)CC)CC[C@H]2[C@@H]3CCC4=CC(=O)CC[C@]4(C)[C@H]3[C@@H](O)C[C@@]21C |  | 18.1% [at 16.1 µM] |
| CC(C)C(=O)Nc1cccc(C(F)(F)F)c1 |  | 17.8% |
| OC1(c2ccc(Cl)cc2)CCNCC1 |  | 4.62% |

| Compound | Potency | activity change, negative = cytotoxic |
| --- | --- | --- |
| Cc1cccc(C)c1NC(=O)c1ccc(N)cc1 |  | 17% |
| CCOc1c(N2CCOCC2)cnn(C)c1=O |  | 10.8% |
| CCOc1ncc(F)c(=O)[nH]1 |  | 6.52% |
| CC(=O)Nc1c(I)c(NC(C)=O)c(I)c(C(=O)O)c1I |  | 8.07% |
| C=CC[N+]1([C@H]2C[C@H]3[C@@H]4CC[C@H]5C[C@H](OC(C)=O)[C@@H](N6CCCCC6)C[C@]5(C)[C@H]4CC[C@]3(C)[C@H]2OC(=O)CC)CCCCC1 |  | 26.5% |
| COC(=O)/C=C(/C)N |  | 11.9% |
| Nc1nc2ccccc2n1Cc1ccc(F)cc1 |  | 10.7% |
| CCCc1ccc(OCC(=O)N2CCN(C(=O)COc3ccc(CCC)cc3OC)CC2)c(OC)c1 |  | 22.1% |
| CCC(=O)O[C@]1(C(=O)COC)[C@@H](C)C[C@H]2[C@@H]3CCC4=CC(=O)C=C[C@]4(C)C3(F)[C@@H](O)C[C@@]21C (stereo partly specified) |  | 0% |
| CN(C)C(=O)CNC(=O)Cc1ccccc1 |  | -6.33% |
| O=C1CCCc2c(O)cccc21 |  | 5.76% |
| CC(Oc1c(Cl)cccc1Cl)C1=NCCN1 (stereo unspecified) |  | -12.2% |
| CC(C)(C)C(O)/C=C/c1ccc2c(c1)OCO2 (stereo unspecified) |  | 0% |
| COC(=O)c1cc(S(N)(=O)=O)ccc1OC |  | 0.0777% |
| Nc1ccc([N+](=O)[O-])c(C(F)(F)F)c1 |  | 13.4% |
